Reference: paper PMC13494018
A number with no mark means an inactive call. The rule behind the calls is not given here.

B1: design_614_ef6b398b-10cb-4a07-8087-96dafb4f9c83_1693_dldesign_0_cycle1_af2pred (protein)
chain: AEELREEAERLREESRRLREEGIKGNAEEARKALLEINRNAGRLARLAVEASQLDPEVAAVANEALAEALENARALDETRRKLAA
B2: design_614_ef6b398b-10cb-4a07-8087-96dafb4f9c83_1662_dldesign_0_cycle1_af2pred (protein)
chain: SEEAQKKLEEAKRLLELAKEKLATDPQQGLVYALEAQELAAEALKDPEFAEEAQEILEEASRVASQAAARAIAQAQA
B3: design_614_ef6b398b-10cb-4a07-8087-96dafb4f9c83_1766_dldesign_0_cycle1_af2pred (protein)
chain: ARAELEAQLAKAKEAAAQAQAAAAQLAALGGTATAAAITAAAQRALAAAEADLSKAPEALTFLQALLQQAQHQVAQLT
B4: design_614_ef6b398b-10cb-4a07-8087-96dafb4f9c83_88_dldesign_0_cycle1_af2pred (protein)
chain: GAALEEALRARAEAARRAMVAVSQAYQLDPALGNEYLARLSEAIAAAEKVLAEGKAKTPEAAAKAVKAAAEEIAALAEEIAAAVEALK
B5: design_613_5efed0bc-64ba-423b-b3f9-a246574e49bb_1690_dldesign_0_cycle1_af2pred (protein)
chain: AAALEVGRRTLAALERTAEAAIAAARATTPEEAAREMGRARAAAEQARLIGEGVPELAPRAEALAERVAAAAAALEAA
B6: design_614_ef6b398b-10cb-4a07-8087-96dafb4f9c83_13_dldesign_0_cycle1_af2pred (protein)
chain: SEAEKQAIEIAIAAVLKAGELAGVPEEAKKVAEKIKKSNAGAALAIASAFLNRAAAAAEAAGDAATAAAIRALRTATTAKILALLRG
B7: design_614_ef6b398b-10cb-4a07-8087-96dafb4f9c83_520_dldesign_0_cycle1_af2pred (protein)
chain: AEGKALFEATKKEMEELREKGKAGTPELAKEQAAKILSLGLRTQGVLQTLGHTAEGDAALEYAKEVAEKAREWAKK
B8: design_614_ef6b398b-10cb-4a07-8087-96dafb4f9c83_806_dldesign_0_cycle1_af2pred (protein)
chain: AAAQLAAENIALAKAIFEEVRKEALKAIEALKKAKEAASDPELAAKYLEKAKEALKKAEELAAKGSEGIALLARNYVRSLLASTA
B9: design_614_ef6b398b-10cb-4a07-8087-96dafb4f9c83_1173_dldesign_0_cycle1_af2pred (protein)
chain: LLEEALALGAEAIAEGQEAIALAVALGPEFQPFALELSRLMARIAAAQIQLVRDPEAGAAALREEIEELRRAIQELLDSL
B10: design_614_ef6b398b-10cb-4a07-8087-96dafb4f9c83_1043_dldesign_0_cycle1_af2pred (protein)
chain: AAAEAAAVSKKAAELAKKALEKAKRMSPEEAINLAFQVATQAIRLGADAEAAINAIKIASEKGPEAGLKYLAEALEK
B11: design_614_ef6b398b-10cb-4a07-8087-96dafb4f9c83_1110_dldesign_0_cycle1_af2pred (protein)
chain: GEELAESAKKLMEVLKDVAKDAAARDPANAAKYLADAKKAEEEAKKALEESPEKGMQAAQDALAKFQKAAIAAAKA
B12: design_614_ef6b398b-10cb-4a07-8087-96dafb4f9c83_875_dldesign_0_cycle1_af2pred (protein)
chain: AAARARLAAALEVAKVAADLEANAKANPATAALASATATATIKHAAAIVAEVDPAAGAAVAAAATAAEAIAIITAALKAA
B13: design_614_ef6b398b-10cb-4a07-8087-96dafb4f9c83_652_dldesign_0_cycle1_af2pred (protein)
chain: GAAEEAKKWAKKAEEALKAAQKAADAAGKTPTLQQYVDNAKRAAEKAKETSKDPSKVEQTKGWAKMAELWAQAAKQQAAAVAAA
B14: design_614_ef6b398b-10cb-4a07-8087-96dafb4f9c83_822_dldesign_0_cycle1_af2pred (protein)
chain: AEEEKRRAIAEAAMRQFKEIAEGAAATALANPAIADGALASVKALGKNLVEGAKAQSPELGKKAAEVAKEAIEKVEKAAKEAKAA
B15: design_614_ef6b398b-10cb-4a07-8087-96dafb4f9c83_1557_dldesign_0_cycle1_af2pred (protein)
chain: SAAAAALAAANAEIDAHAARAVELAAGLPHAEEVRALITAGAAAAKSGTQLAEAFRLFSEAARLSNEATRAELRKAIAAANKAALA
B16: design_613_5efed0bc-64ba-423b-b3f9-a246574e49bb_2054_dldesign_0_cycle1_af2pred (protein)
chain: FERAARAVEAVIELLRLLAEGNPATAAELRARAEELEAELAKARELAEKEGPEAGKARAEAIAAEGRRLLAEASRTAV
B17: design_613_5efed0bc-64ba-423b-b3f9-a246574e49bb_2419_dldesign_0_cycle1_af2pred (protein)
chain: ALGQQLVQQAKEKGKELLEIAKKGTAADAGEAAVELARFTSETARQLEQAGLPAAAQQVLAIGQKTLKEISAIGIAKITA
B18: design_614_ef6b398b-10cb-4a07-8087-96dafb4f9c83_741_dldesign_0_cycle1_af2pred (protein)
chain: SELIERAKNLLEAAKVFLTAAQSALAAGQKATAATLAQQAIKYATEAAKLAKEAGDEKLAEEAKKVKEQAEKVLKQAQ
B19: design_614_ef6b398b-10cb-4a07-8087-96dafb4f9c83_884_dldesign_0_cycle1_af2pred (protein)
chain: MAVSDTLATNLATAERLLQRGIELAKTDPQAGIAQLRAAEILAQGTAAAAAAAGDTATAARAQAVAERARQAIEEV
B20: design_614_ef6b398b-10cb-4a07-8087-96dafb4f9c83_1883_dldesign_0_cycle1_af2pred (protein)
chain: EEEKKKLEEIKKLLEKAMEEAIKLVAADPEVQKRLKELAEELKKAETAGEAIRVALRAASVAGQVNPEAARVILTAAEEGAKLAK
B21: design_614_ef6b398b-10cb-4a07-8087-96dafb4f9c83_786_dldesign_0_cycle1_af2pred (protein)
chain: STEQAAQIALNTAKANYKAAKAAAAAGDLAQAEANVKNLKLLTEAAKYYDPEAGKEVEKYYKEAKEAVEKAKAA
B22: design_614_ef6b398b-10cb-4a07-8087-96dafb4f9c83_1868_dldesign_0_cycle1_af2pred (protein)
chain: TAAIATATIVALTKTASRSSVEDAKKLVEVAVGIAASLSAADAKAAIDAGLKVAKELAEEKNTETASVVAKELEKGGAKVAAEKA
B23: design_613_5efed0bc-64ba-423b-b3f9-a246574e49bb_1837_dldesign_0_cycle1_af2pred (protein)
chain: MTPREKAIAAINAATALAAAAVPAYADTFADLAGIVLTALEAGTGPTAVRVVGQAVVNVLRGAGATAAADAVAALYDEALEAAKAAA
B24: design_614_ef6b398b-10cb-4a07-8087-96dafb4f9c83_149_dldesign_0_cycle1_af2pred (protein)
chain: MEEAEKYLKKAEEIVEKAKEEALKYAKEGDIGAAVETLAKALKEARKLYEKAGKAGDPEEAEKKAKEAEERINQAMAEAARTALEVAN
B25: design_613_5efed0bc-64ba-423b-b3f9-a246574e49bb_1796_dldesign_0_cycle1_af2pred (protein)
chain: SAANIAAAKAYANMAATLAKQAGNEEAAKKAKEAAKVAADKEKATKLLKEAEELLKKEPAEKAPYTNKALEFIKLAKEALSKL
B26: design_613_5efed0bc-64ba-423b-b3f9-a246574e49bb_2086_dldesign_0_cycle1_af2pred (protein)
chain: AEDERRVASMRELAAQLVAIAEANAANPAALAIVRASALAAGRSFAAAASPEAAAEILAIAAATAARIAAIAAAAAAAA
B27: design_614_ef6b398b-10cb-4a07-8087-96dafb4f9c83_4_dldesign_0_cycle1_af2pred (protein)
chain: AAGDEAANAAIALGQVLGPEVAEETTKAVEYMKSGSEKEKAKEYAEKAVELAEKVGPNSAASLKAILEKAEKLFS
B28: design_613_5efed0bc-64ba-423b-b3f9-a246574e49bb_2281_dldesign_0_cycle1_af2pred (protein)
chain: AAAELIAKAKEYQAKALEYVKLAKEAEAAAKAATPEEGAKLNAKADFFNAMALVYAQRAAALLAQVDPALAKAALEKVQKAIA
B29: design_614_ef6b398b-10cb-4a07-8087-96dafb4f9c83_1163_dldesign_0_cycle1_af2pred (protein)
chain: EAAREAALALMNEALALLVEETGRDPRLAPALALMSKAVIEMAKDPEKGIELAEKAAEEAKKVDPEVGEKVKKLVEEAKKAVKA
B30: design_614_ef6b398b-10cb-4a07-8087-96dafb4f9c83_1258_dldesign_0_cycle1_af2pred (protein)
chain: AEQEKAAQLALNTAKAALKRAKAGSAEEARAAAETAKLAAEAAKVNSTDPAVIKEAEKVAEETKKVAEAK
B31: design_614_ef6b398b-10cb-4a07-8087-96dafb4f9c83_591_dldesign_0_cycle1_af2pred (protein)
chain: MTPEEAARAALRSARAALESLKLAVEQGGTLEDVLALGAVAKQSAQAAVELGKQAPEIYEEVKKEAEKIKKEVEKAVAKAKA
B32: design_614_ef6b398b-10cb-4a07-8087-96dafb4f9c83_1491_dldesign_0_cycle1_af2pred (protein)
chain: EERLKEILKLIKEAKKALEESPQLAAQKLAEAAELASEFPEIAVAAVRAIAFAPNPERAKEALEEALKLAEEALKK
B33: design_613_5efed0bc-64ba-423b-b3f9-a246574e49bb_2052_dldesign_0_cycle1_af2pred (protein)
chain: GGAAAIALAEAVARQAERQAEEAIAIAPERAPEIEELLERARELAKQAVALAKAGDLGAATEHVVKALELVGEIGRIAREAAAA
B34: design_614_ef6b398b-10cb-4a07-8087-96dafb4f9c83_950_dldesign_0_cycle1_af2pred (protein)
chain: AAAAAERTLAGIETLLEILRAAAADPRVTPAQLRAVINAARTAVEELERLDPELGREARERVEAAAREAEAAV
B35: design_613_5efed0bc-64ba-423b-b3f9-a246574e49bb_1763_dldesign_0_cycle1_af2pred (protein)
chain: LQELIENGETLEALGKSAAAAGFNATAKRLYQDAAEQYKKAAEKAKELGDEELAKEYEAKAKEAEAKAKEY
B36: design_614_ef6b398b-10cb-4a07-8087-96dafb4f9c83_2028_dldesign_0_cycle1_af2pred (protein)
chain: NAAAAEMAAAAAAFAATAAAAVTLSPEAGRKAVSAAFTAALTAISALGATASDEQTVAAMNTVWSTYIAATTALQAKAA
B37: design_614_ef6b398b-10cb-4a07-8087-96dafb4f9c83_1060_dldesign_0_cycle1_af2pred (protein)
chain: SAVEVLKRSIEAVARQALEAAERLIELDPELGERAREEVERLRAEALAAADADPAEGGALLVELLRLNAEIRRRAEELE
B38: design_613_5efed0bc-64ba-423b-b3f9-a246574e49bb_2155_dldesign_0_cycle1_af2pred (protein)
chain: AAAQAAAVATAAGQALLKQGKKLFEEGKKSGDKKLLEEAAKNFELAATMYAQASAAAGGAADANKKEAEAKLEEAKAAI

Target: CD276, Q5ZPR3
Sequence (Q5ZPR3 whole entry): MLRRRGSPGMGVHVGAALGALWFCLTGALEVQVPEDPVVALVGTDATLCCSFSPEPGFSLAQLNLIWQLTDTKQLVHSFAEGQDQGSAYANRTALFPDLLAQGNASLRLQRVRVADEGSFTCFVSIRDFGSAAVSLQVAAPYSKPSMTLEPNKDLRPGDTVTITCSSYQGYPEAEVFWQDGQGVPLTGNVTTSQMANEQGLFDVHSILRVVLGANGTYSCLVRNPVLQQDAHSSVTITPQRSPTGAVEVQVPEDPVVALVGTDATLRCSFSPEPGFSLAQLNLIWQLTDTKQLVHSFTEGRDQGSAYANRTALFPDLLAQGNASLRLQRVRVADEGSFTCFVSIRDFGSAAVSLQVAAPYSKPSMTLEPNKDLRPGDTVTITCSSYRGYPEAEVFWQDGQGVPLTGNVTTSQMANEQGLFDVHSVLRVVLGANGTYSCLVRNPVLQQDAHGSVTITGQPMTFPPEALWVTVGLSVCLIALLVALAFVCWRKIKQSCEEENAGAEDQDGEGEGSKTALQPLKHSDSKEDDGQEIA

Row | Binder | binding in a display sort
1 | B1 | not found
2 | B2 | not found
3 | B3 | not found
4 | B4 | not found
5 | B5 | not found
6 | B6 | not found
7 | B7 | not found
8 | B8 | not found
9 | B9 | not found
10 | B10 | not found
11 | B11 | not found
12 | B12 | not found
13 | B13 | not found
14 | B14 | not found
15 | B15 | not found
16 | B16 | not found
17 | B17 | not found
18 | B18 | not found
19 | B19 | binds (active)

Row | Binder | binding in a display sort
20 | B20 | not found
21 | B21 | not found
22 | B22 | not found
23 | B23 | not found
24 | B24 | not found
25 | B25 | not found
26 | B26 | not found
27 | B27 | not found
28 | B28 | not found
29 | B29 | not found
30 | B30 | not found
31 | B31 | not found
32 | B32 | not found
33 | B33 | not found
34 | B34 | not found
35 | B35 | not found
36 | B36 | not found
37 | B37 | not found
38 | B38 | not found
